# Results filed as inconclusive are left out. Where a call stands in place of a potency, no number is given. Activity calls are given as the source filed them. Unless noted, calls follow the shape of the dose curve; as a rule, active = well fitted curve in the direction sought with a large enough effect; inconclusive = small, poorly fitted or top-dose-only effect, or another doubt; inactive = no such curve, though single readings can be large; an effect the other way counts as inactive or inconclusive.
# Assays:
# [1] = KB-3-1 P-gp reporter qHTS against the NCATS DSHEA and TCM libraries (AID 1919975)
# Procedure, shortened: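 KB-3-1 parental line, 1536-well qHTS: cells seeded, ~4 h attachment, pintool compound addition, ~72 h at 37C, then CellTiter-Glo, 30 min RT, luminescence. Concentration-response format.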
# [2] = qHTS Counterscreen for compound interference against the NCATS DSHEA and TCM libraries (AID 1919978); conditions: firefly luciferase detection reagent interference, luminescence;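 also: compounds preincubated with 1 µM D-luciferin or buffer before detection reagent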
# Procedure, shortened: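 Compounds, titrated from 19.5 nM to 39.8 uM final, were pinned onto 1 uM D-luciferin or plain 100 mM potassium phosphate. After 15 min at room temperature, luciferin detection reagent was added for 30 min before the luminescence read.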
# [3] = Dual reporter qHTS for agonist of Pregnane X Receptor (hPXR) against the NCATS DSHEA and TCM libraries: Fluorescence readout (AID 1920058)
# Procedure, shortened: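 Viability readout (CellTiter-Fluor, 405/540 nm, 1 h) from agonist-mode PXR dual reporter in hPXR-Luc HepG2 cells. Substances ~24 h, 37 °C, 5% CO2; rifampicin reference, tetraoctyl ammonium bromide cytotoxic control.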
# [4] = target: Nuclear receptor subfamily 1 group I member 2 (Homo sapiens) (UniProt O75469); assay: Dual reporter qHTS for agonist of Pregnane X Receptor (hPXR) against the NCATS DSHEA and TCM libraries: Luminescence readout (AID 1920059)
# Chain of Nuclear receptor subfamily 1 group I member 2 (Homo sapiens) (O75469 whole entry, looked up): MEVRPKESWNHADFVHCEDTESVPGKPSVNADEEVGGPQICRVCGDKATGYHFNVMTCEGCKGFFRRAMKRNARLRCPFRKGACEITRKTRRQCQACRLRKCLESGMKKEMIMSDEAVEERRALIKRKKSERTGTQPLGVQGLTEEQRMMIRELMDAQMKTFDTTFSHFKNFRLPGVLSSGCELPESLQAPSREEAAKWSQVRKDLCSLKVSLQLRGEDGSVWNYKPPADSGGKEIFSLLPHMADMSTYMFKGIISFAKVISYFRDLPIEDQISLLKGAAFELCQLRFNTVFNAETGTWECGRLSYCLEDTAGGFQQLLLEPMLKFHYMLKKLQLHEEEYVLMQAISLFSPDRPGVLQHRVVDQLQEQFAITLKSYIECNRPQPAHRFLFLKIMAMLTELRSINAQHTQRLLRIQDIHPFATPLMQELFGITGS
# Procedure, shortened: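 Luminescent PXR reporter read (ONE-Glo) after a CellTiter-Fluor viability read, following 24 h, 37C treatment of HepG2 cells stably carrying hPXR-Luc.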
# [5] = target: Nuclear receptor subfamily 1 group I member 2 (Homo sapiens) (UniProt O75469); assay: Dual reporter qHTS for antagonist of Pregnane X Receptor (hPXR) against the NCATS DSHEA and TCM libraries: Luminescence Readout (AID 1920060);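 also: HepG2 cells carrying hPXR luciferase reporter stimulated with rifampicin at 2 µM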
# Procedure, shortened: (§1)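 hPXR-Luc HepG2 cells exposed 24 h at 37 C to compounds with 2 uM rifampicin in antagonist mode; luciferase luminescence measured by ONE-Glo, with CellTiter-Fluor viability read beforehand.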
# [6] = Dual reporter qHTS for antagonist of Pregnane X Receptor (hPXR) against the NCATS DSHEA and TCM libraries: Fluorescence Readout (AID 1920061)
# Procedure, shortened: as §1
# [7] = qHTS drug screen for cell cycle checkpoint inhibitors in PARPi-resistant BRCA-mutant ovarian cancer cell lines. (AID 1963452; calls by dose curve); conditions: PEO1/OlaR viability, CellTiter-Glo luminescence, 96 h, stronger effect = lower value
# Procedure, shortened: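 PEO1, PEO4 and PEO1/OlaR ovarian cancer cells, 600 per well, exposed 96 h at 37C to a dilution series. Viability read by CellTiter-Glo luminescence, normalized to DMSO and empty wells; activity summarized as Z-AUC.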
# 3D7 = assay: qHTS profiling for inhibitors of Plasmodium falciparum proliferation (AID 504749); also: nearly all actives have a fitted effect of over 60% in size; also: potency is read from the fitted curve at half-maximal effect; conditions: P. falciparum in erythrocytes, SYBR Green DNA, 72 h; series mostly up to 28.7 µM
# Procedure, shortened: (§2)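 SYBR Green fluorescence of parasite DNA, read after lysis and overnight dark incubation, measured growth over 72 h in erythrocyte culture at 0.3% parasitemia and 2.5% hematocrit. Data normalised to DMSO and 0.29 uM artemisinin, with plate-drift correction.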
# AS120 = assay: as above; conditions: P. falciparum in erythrocytes, SYBR Green DNA, 72 h; series mostly up to 28.7 µM
# Procedure, shortened: as §2
# [8] = qHTS for identification of novel therapeutic agents for treatment of microphthalmiaassociated transcription factor (MiT) renal cell carcinoma (RCC) (AID 1963991); conditions: CellTiter-Glo, 48 h, stronger effect = lower value
# Procedure, shortened: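 Three TFE3-fusion RCC lines (UOK109, UOK124, UOK145), 500 cells/well in complete medium, were treated with MIPE 4.0 compounds for 48 hours at 37 C. Viability was by CellTiter-Glo luminescence, normalized to DMSO (100%) and empty wells (0%); curves fitted over 11 concentrations.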
# [9] = qHTS profiling for inhibitors of Plasmodium falciparum proliferation (AID 504749); also: nearly all actives have a fitted effect of over 60% in size; also: potency is read from the fitted curve at half-maximal effect; conditions: P. falciparum in erythrocytes, SYBR Green DNA, 72 h
# Procedure, shortened: as §2
# 7G8 = assay: as above; conditions: P. falciparum in erythrocytes, SYBR Green DNA, 72 h; series mostly up to 28.7 µM
# Procedure, shortened: as §2
# AA1029 = assay: as above; conditions: P. falciparum in erythrocytes, SYBR Green DNA, 72 h; series mostly up to 28.7 µM
# Procedure, shortened: as §2
# ATS189 = assay: as above; conditions: P. falciparum in erythrocytes, SYBR Green DNA, 72 h; series mostly up to 28.7 µM
# Procedure, shortened: as §2
# C2A = assay: as above; conditions: P. falciparum in erythrocytes, SYBR Green DNA, 72 h; series mostly up to 28.7 µM
# Procedure, shortened: as §2
# CP185 = assay: as above; conditions: P. falciparum in erythrocytes, SYBR Green DNA, 72 h; series mostly up to 28.7 µM
# Procedure, shortened: as §2
# CP191 = assay: as above; conditions: P. falciparum in erythrocytes, SYBR Green DNA, 72 h; series mostly up to 28.7 µM
# Procedure, shortened: as §2
# CP192 = assay: as above; conditions: P. falciparum in erythrocytes, SYBR Green DNA, 72 h; series mostly up to 28.7 µM
# Procedure, shortened: as §2
# ATS95 = assay: as above; conditions: P. falciparum in erythrocytes, SYBR Green DNA, 72 h; series mostly up to 28.7 µM
# Procedure, shortened: as §2
# [10] = measured here: PEO1 parental Z-AUC
# [11] = TFE3-RCC UOK109 viability, measured here: UOK109 Z-AUC
# [12] = TFE3-RCC viability, measured here: UOK124 Z-AUC
# [13] = TFE3-RCC viability, measured here: UOK145 Z-AUC
# [14] = at 28.7 µM (top of the series), parasite line A
# [15] = at 28.7 µM (top of the series), parasite line B
# [16] = at 12.8 µM (top of the series), parasite line A
# [17] = at 12.8 µM (top of the series), parasite line B
smiles,measurement,setting,value
O=c1c(O)c(-c2ccc(O)c(O)c2)oc2cc(O)cc(O)c12,outcome,[1],inactive
same,max response,[2],-0.891% (inactive)
same,outcome,[3],inactive
same,outcome,[4],inactive
same,outcome,[5],inactive
same,outcome,[6],inactive
same,Z-AUC,[7],0.194 (inactive)
same,Z-AUC,[7]; [10],0.475
same,Z-AUC,[7]; measured here: PEO4 Z-AUC,0.343
same,Potency,3D7,12.6 µM (active)
same,Potency,AS120,11.2 µM (active)
CN1C2CCC1CC(OC(=O)C(CO)c1ccccc1)C2 (stereo not given),Z-AUC,[7],0.435 (inactive)
same,Z-AUC,[7]; [10],0.73
same,Z-AUC,[7]; measured here: PEO4 Z-AUC,-0.0914
same,z-score,[8]; [11],0.361
same,z-score,[8]; [12],0.456
same,z-score,[8]; [13],0.45
C[C@@H]1CC(=O)NN=C1c1ccc(NN=C(C#N)C#N)cc1,Z-AUC,[7],0.769 (inactive)
same,Z-AUC,[7]; [10],0.69
same,Z-AUC,[7]; measured here: PEO4 Z-AUC,0.452
CN1CCN(C2=Nc3cc(Cl)ccc3Nc3ccccc32)CC1,Z-AUC,[7],0.802 (inactive)
same,Z-AUC,[7]; [10],0.75
same,Z-AUC,[7]; measured here: PEO4 Z-AUC,0.32
NCCc1cnc[nH]1,Z-AUC,[7],0.48 (inactive)
same,Z-AUC,[7]; [10],0.383
same,Z-AUC,[7]; measured here: PEO4 Z-AUC,0.867
same,z-score,[8]; [11],-0.102
same,z-score,[8]; [12],0.743
same,z-score,[8]; [13],0.389
same,"activity, negative = inhibition",[9]; [14],7.72% (inactive)
same,"activity, negative = inhibition",[9]; [15],10.7% (inactive)
same,Potency,7G8,inactive
same,Potency,AA1029,inactive
same,Potency,AS120,inactive
same,Potency,ATS189,inactive
same,Potency,C2A,inactive
same,Potency,CP185,inactive
same,Potency,CP191,inactive
same,Potency,CP192,inactive
Cc1cc(C(C)(C)C)cc(C)c1CC1=NCCN1,Z-AUC,[7],0.735 (inactive)
same,Z-AUC,[7]; [10],0.684
same,Z-AUC,[7]; measured here: PEO4 Z-AUC,0.966
same,"activity, negative = inhibition",[9]; [16],-3.52% (inactive)
same,"activity, negative = inhibition",[9]; [17],-6.56% (inactive)
same,Potency,3D7,inactive
same,Potency,7G8,inactive
same,Potency,AA1029,inactive
same,Potency,AS120,inactive
same,Potency,ATS189,inactive
same,Potency,ATS95,inactive
same,Potency,C2A,inactive
same,Potency,CP185,inactive
same,Potency,CP191,inactive
CCC1(c2ccccc2)C(=O)NCNC1=O,Z-AUC,[7],1.12 (inactive)
same,Z-AUC,[7]; [10],0.974
same,Z-AUC,[7]; measured here: PEO4 Z-AUC,1.04
same,"activity, negative = inhibition",[9]; [14],6.87% (inactive)
same,"activity, negative = inhibition",[9]; [15],11.7% (inactive)
same,Potency,3D7,inactive
same,Potency,7G8,inactive
same,Potency,AA1029,inactive
same,Potency,AS120,inactive
same,Potency,ATS189,inactive
same,Potency,ATS95,inactive
same,Potency,C2A,inactive
same,Potency,CP185,inactive
same,Potency,CP191,inactive
same,Potency,CP192,inactive
Nc1c2c(nc3ccccc13)CCCC2,Z-AUC,[7],1.3 (inactive)
same,Z-AUC,[7]; [10],1.74
same,Z-AUC,[7]; measured here: PEO4 Z-AUC,1.21
same,z-score,[8]; [11],1.01
same,z-score,[8]; [12],0.33
same,z-score,[8]; [13],1.46
same,Potency,C2A,inactive
NC(=O)NO,Z-AUC,[7],1.41 (inactive)
same,Z-AUC,[7]; [10],1.02
same,Z-AUC,[7]; measured here: PEO4 Z-AUC,0.874
same,"activity, negative = inhibition",[9]; [14],16% (inactive)
same,"activity, negative = inhibition",[9]; [15],12.9% (inactive)
same,Potency,3D7,inactive
same,Potency,7G8,inactive
same,Potency,AA1029,inactive
same,Potency,AS120,inactive
same,Potency,ATS189,inactive
same,Potency,ATS95,inactive
same,Potency,C2A,inactive
same,Potency,CP185,inactive
same,Potency,CP191,inactive
same,Potency,CP192,inactive
CN1C(C(=O)Nc2ccccn2)=C(O)c2ccccc2S1(=O)=O,Z-AUC,[7],0.47 (inactive)
same,Z-AUC,[7]; [10],0.178
same,Z-AUC,[7]; measured here: PEO4 Z-AUC,0.354
same,"activity, negative = inhibition",[9]; [16],-3.72% (inactive)
same,"activity, negative = inhibition",[9]; [17],-0.0614% (inactive)
same,Potency,3D7,inactive
same,Potency,7G8,inactive
same,Potency,AA1029,inactive
same,Potency,AS120,inactive
same,Potency,ATS189,inactive
same,Potency,ATS95,inactive
same,Potency,C2A,inactive
same,Potency,CP185,inactive
same,Potency,CP191,inactive
same,Potency,CP192,inactive

# Reference: PubChem BioAssay (NCATS)
